Screens deposited in PubChem by several laboratories.
In the library only some 32% were active in any assay of this set; here they are far more common.
PostGolgi ctrl – growth of the yeast control strain, post-Golgi counter-screen; efflux-deficient yeast background strain, growth absorbance A615, 16 h; inhibition, % at 10 µM; actives 5% (n = 98,000)
CYP2C9 activ – increases human cytochrome P450 2C9 activity; actives 1.4% (n = 96,000); recombinant CYP2C9, luciferin-H conversion, luminescence; stronger effect = higher value; factor 1 = untreated enzyme, 0 = blocked; P11712; activation factor at 5 µM; AID 1024;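 active = activation factor of 2 or more for CYP2C9 at a 5 µM dose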
Target sequence (P11712 whole entry, looked up): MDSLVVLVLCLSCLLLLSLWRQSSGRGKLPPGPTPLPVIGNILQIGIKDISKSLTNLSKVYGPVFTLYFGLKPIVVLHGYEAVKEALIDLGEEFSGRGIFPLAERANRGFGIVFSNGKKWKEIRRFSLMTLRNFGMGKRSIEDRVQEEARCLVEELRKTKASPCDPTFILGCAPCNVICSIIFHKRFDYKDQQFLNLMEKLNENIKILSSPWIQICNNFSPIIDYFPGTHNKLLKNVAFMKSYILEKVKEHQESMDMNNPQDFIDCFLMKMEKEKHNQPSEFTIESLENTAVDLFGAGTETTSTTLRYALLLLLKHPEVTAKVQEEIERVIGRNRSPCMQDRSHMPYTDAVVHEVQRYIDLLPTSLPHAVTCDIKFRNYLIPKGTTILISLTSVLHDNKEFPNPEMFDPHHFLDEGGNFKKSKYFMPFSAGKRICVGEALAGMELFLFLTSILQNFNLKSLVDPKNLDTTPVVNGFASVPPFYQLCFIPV
CYP2C9 inh – human CYP2C9 inhibition; P11712; CYP2C9 Supersomes, luciferin-H conversion, luminescence; inhibition, % at 5 µM; actives 20% (n = 96,000); AID 777;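 active = blocking of liver enzyme CYP2C9 beyond about 50% at 5 µM, limit read from the data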
PostGolgi yeast – growth inhibition of a yeast mutant, post-Golgi transport screen; post-Golgi transport phenotypic cell assay; inhibition, % at 10 µM; actives 0.9% (n = 98,000);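 also: yeast cells grown in 1536-well plates; yeast grown about 18 h at 30C before absorbance read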
CYP2C19 act – increases human CYP2C19 enzyme activity | 96,000 tested, under 10 active | activation factor at 5 µM | P33261 | AID 1025 | recombinant CYP2C19, luciferin-H EGE luminescence; stronger effect = higher value; 0 = fully inhibited enzyme, 1 = untreated enzyme;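 active = activation factor of at least 2 at 5 µM in the primary screen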
CYP2C19 inhib – blocks human cytochrome P450 2C19. P33261. CYP2C19 Supersomes, luciferin-H EGE luminescence, 30 min. inhibition, % at 5 µM. actives 21% (n = 96,000);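 active = CYP2C19 inhibition above a set limit at 5 µM in the primary screen, cut at about 50% in these data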
Large screens that a line does not name were inactive. Rule as the data show it, unless noted: active = inhibition above about 30%; inactive = the rest.

CC(=O)Nc1cccc(NC(=O)C2CCCN2C(=O)Nc2cccc(C)c2)c1 (stereo not given)	none
Cc1cccc(N(Cc2cc3ccccc3[nH]c2=O)C(=O)c2ccco2)c1C	none (no result: PostGolgi ctrl, PostGolgi yeast)
CCn1c(SCC(=O)NC(=O)Nc2ccc3c(c2)OCCO3)nnc1-c1cccs1	CYP2C9 inh 56
OC(COCc1ccccc1)CN1CCN(c2ccccc2F)CC1 (stereo not given)	none
N=c1c2c(-c3ccccc3)c(-c3ccccc3)n(Cc3ccco3)c2ncn1Cc1ccco1	PostGolgi ctrl 48.5, CYP2C9 inh 83.0, PostGolgi yeast 90.8, CYP2C19 inhib 66.0
CC(=O)N1CCCc2cc(S(=O)(=O)N(CC(C)C)CC(C)C)ccc21	none
CC1Cc2ccccc2N1C(=O)CSc1nnc(-c2ccc(S(=O)(=O)N3CCCC3)cc2)o1 (stereo not given)	CYP2C9 inh 88.1, CYP2C19 inhib 65.9
NC(=O)NOCc1ncc(C(F)(F)F)cc1Cl	none
CCN(CC)S(=O)(=O)c1cccc(C(=O)OCC(=O)C23CC4CC(CC(C4)C2)C3)c1	CYP2C9 inh 74.2
Cc1nn(C)cc1/C=C/C(=O)c1ccccc1	none
CC1=C(C(=O)c2ccccc2)C(c2cn(-c3ccccc3)nc2-c2ccc(Cl)cc2)NC(=S)N1 (stereo not given)	none
O=C(CSc1nnnn1-c1ccccc1)CC(=O)Nc1ccc(Cl)cc1	CYP2C9 activ 2.4
Cn1c(SCC2CCCCC2)nnc1-c1ccncc1	CYP2C9 inh 87, CYP2C19 inhib 100
CCC(=O)c1cc2c(cc1NC(=O)c1ccccc1)OCCO2	none
C=CCNc1oc(-c2cccs2)nc1C#N	CYP2C19 inhib 72.1
CC1(C)NC(=O)N(CCCCOc2ccc(Cl)cc2)C1=O	CYP2C19 inhib 86
CC(c1ccccc1)C(CC(=O)O)C(=O)NC1CCCCC1 (stereo not given)	none
O=C(NNC(=S)NCc1ccco1)c1ccc(Cl)s1	CYP2C9 inh 55
Cc1occc1-c1nnc(SCC(=O)N2CCCc3ccccc32)n1Cc1ccco1	CYP2C9 inh 50, CYP2C19 inhib 67
N#CC1=C(O)C(c2ccccc2)n2c1nc(=O)c1ccccc12 (stereo not given)	none
COc1ccc2c(c1)C1NC(=S)N[C@@](C)(O2)C1C(=O)Nc1ccccc1 (stereo not given in full)	none
N=c1c2c(-c3ccccc3)c(-c3ccccc3)n(Cc3ccccc3)c2ncn1CCCn1ccnc1	PostGolgi ctrl 77.1, CYP2C9 inh 58.3, PostGolgi yeast 94.5, CYP2C19 inhib 81.6
CCCN(Cc1ccc(N(CC)CC)cc1)CC1CC1	none
COc1ccc(/C=N/n2cncn2)cc1CSc1ccccn1	CYP2C19 inhib 83
CSCCC(C(=O)O)N1C(=O)c2ccc(C(=O)O)cc2C1=O (stereo not given)	CYP2C19 inhib 87.1
Cc1cccc(CN(CC(=O)N/N=C/c2ccco2)S(=O)(=O)c2ccc(Cl)cc2)c1	CYP2C9 inh 93, CYP2C19 inhib 100
Cc1csc(SCC(=O)c2c(N)n(C)c(=O)n(C)c2=O)n1	none
O=C(CNC(=O)c1ccc(Br)o1)NCc1ccc2c(c1)OCO2	none
CCc1nc(NCC2CCCN2CC)c2nnn(Cc3ccccc3F)c2n1 (stereo not given)	none
C/C(=N/N1CCN(c2ccccn2)CC1)c1ccc([N+](=O)[O-])cc1	none
Cc1cc(NC(=O)CNC(=O)C2CCCCC2)no1	none
CCc1nnc2sc(-c3cc(-c4ccccc4)nc4ccccc34)nn12	PostGolgi ctrl 33.9
CCOC(=O)c1ccc(NC(=O)COc2ccc(S(=O)(=O)N3CCCC3)cc2)cc1	none
CCOC(=O)CSc1nc2c(c(-c3ccc(C)o3)c1C#N)CCCC2	CYP2C19 inhib 69.7
CCCCC(=O)NC(Nc1cc(C)ccn1)(C(=O)OCC)C(F)(F)F (stereo not given)	CYP2C19 inhib 72
CS(=O)(=O)N1CCN(C(=O)C2c3ccccc3Oc3ccccc32)CC1	CYP2C9 inh 50, CYP2C19 inhib 97
COC(=O)c1sc(=S)sc1C(=O)OC	CYP2C19 inhib 52
CCCCNC(=S)NNC(=O)CCn1nc(C)c(Br)c1C	none
C=CCNC(=O)CSc1ccc(Cl)cc1	none
CC1(C)C2CCC1(CS(=O)(=O)N1CCCc3ccccc31)C(=O)C2 (stereo not given)	CYP2C9 activ 3.2
CCCn1c(N2CCN(CC(=O)c3c(C)n(C)c4ccccc34)CC2)nc2c1c(=O)[nH]c(=O)n2C	none
C1CCN(c2c3c(nc4nnnn24)CCCC3)CC1	none
CCCCCCC(=O)N/N=C/Cc1ccccc1	none
COc1cccc(OCCCOc2ccccc2C(C)C)c1	none
O=C(Nc1ccc(Cl)cc1)N1CCN(c2ccc3nnc(-c4ccc(F)cc4)n3n2)CC1	CYP2C9 inh 56.3
Cc1cccc(OCc2nc3ccccc3c(=O)n2N)c1	none
CCn1c(=O)cc(OCC(=O)Nc2cccc(C)n2)c2ccccc21	none
CCOc1ccc(NC(=O)Cn2nnc(-c3ccccc3NC(=O)C3CC3)n2)cc1	CYP2C19 inhib 81.5
O=C(NC1CC1)c1sccc1-n1cccc1	none
COCCNC(=O)c1c(N)n(CCC2=CCCCC2)c2nc3ccccc3nc12	CYP2C9 inh 95.6, CYP2C19 inhib 91.6
O=C(NC1CCCCC1)C(c1ccco1)N(C(=O)c1csnn1)C1CCCC1 (stereo not given)	none
COc1nc(OC)nc(N2CCC(C(=O)NCc3cccs3)CC2)n1	none
COc1cccc(CN2C(=O)C3CCCN3c3ccc(S(=O)(=O)N4CCOCC4)cc32)c1 (stereo not given)	CYP2C9 inh 62
CCCn1c(=O)c2c(C(F)(F)F)cc(-c3ccco3)nc2n(CCC)c1=O	none
O=C(COc1ccc(Cl)cc1Cl)NCCC1=CCCCC1	PostGolgi ctrl 48
Cc1cc(C)n(C(=O)CNC(=O)c2ccc3c(c2)OCCO3)n1	none
Cc1ccc(C(=O)N2CCN(c3ccccc3)CC2)cc1C	CYP2C19 inhib 69
C/C(=N\NC(=O)C(NC(=O)c1ccccc1)C(C)C)c1ccccc1 (stereo not given)	none
O=C(Cn1nc(Cc2ccncc2)c2ccccc2c1=O)N1CCN(C(=O)c2ccco2)CC1	CYP2C9 inh 64.3
Clc1ccc(OCCn2c(-c3ccco3)nc3ccccc32)cc1	PostGolgi ctrl 53, CYP2C9 inh 56, CYP2C19 inhib 59
COc1ccccc1CNC(=O)CCS(=O)(=O)c1cccs1	CYP2C19 inhib 82.6
Cc1[nH]nc2c1C(c1ccc(-c3ccccc3C#N)o1)C(C#N)=C(N)O2 (stereo not given)	CYP2C9 inh 92.7, CYP2C19 inhib 68.5
